Assay results as given in publication PMC13494018.

B1: design_599_7ce25d4d-e004-4b84-a16f-baf856d943ab_1137_dldesign_0_cycle1_af2pred (protein)
chain: GAAAAAAAQEARQAIAEAEFAAAKGDPAAEAALEKAAAAAEKAAAADPEVGAKVKALVDKARAKVAAAKAA
B2: design_599_7ce25d4d-e004-4b84-a16f-baf856d943ab_1925_dldesign_0_cycle1_af2pred (protein)
chain: AQAVLDEAKKAADKAIALANQAIALAKTDLAAGKAKMEEALEELTEADYLADKAAKAGATEEAKKVRDKAKAAIDAARATIKAA
B3: design_600_24101276-ad9d-4944-b73e-53bb160363ad_413_dldesign_0_cycle1_af2pred (protein)
chain: ITPEEAKKLMENIAEAAKDMATWNPAAAETIAKSATKRMESIGKKAGIEEEAKKYSEEVKKFAKEVKEKS
B4: design_599_7ce25d4d-e004-4b84-a16f-baf856d943ab_1788_dldesign_0_cycle1_af2pred (protein)
chain: MEEERREEGRRLAEELVEKAKKAKELAKSGEKIEEAKKLLKEAREEAKKAAKAGLLTPEELKEVADAIHEAYEAIAEGEAKK
B5: design_600_24101276-ad9d-4944-b73e-53bb160363ad_358_dldesign_0_cycle1_af2pred (protein)
chain: DALAAGIVAAMREDPARGAAAARNAALQYEDDPAAYEAVKAAALAAAAADPAVAAALAAAFDAAAKEVSA
B6: design_599_7ce25d4d-e004-4b84-a16f-baf856d943ab_1476_dldesign_0_cycle1_af2pred (protein)
chain: GEELEKLKKRAEKLLEEGKKKAKEDPEEGRKVAKEIRAEGKAHPEGKEAFAKAAAEVYQYIAEEEQKERLKKN
B7: design_600_24101276-ad9d-4944-b73e-53bb160363ad_146_dldesign_0_cycle1_af2pred (protein)
chain: SKIYKLYGELTVEILKEKAEEAVELAKEGKAEEAKKYLKEAYERAKARAERLKEIDPEAGKEALKAVEKTYKEYEKELEKAIKEN
B8: design_599_7ce25d4d-e004-4b84-a16f-baf856d943ab_1672_dldesign_0_cycle1_af2pred (protein)
chain: TPSPELAAKITAATDEILELADKNIEEGGENLDEVEKTATEKGKELGMTKLANALIKSAKIGVELQKKTK
B9: design_599_7ce25d4d-e004-4b84-a16f-baf856d943ab_1147_dldesign_0_cycle1_af2pred (protein)
chain: DAEKLMKKAKEYAELAKQAKEKGTPSSAQVAEFHAEIAEELAKKAEELDPKYKKEAEEIKKIAKEAKAVGEKADEEILKKIK
B10: design_599_7ce25d4d-e004-4b84-a16f-baf856d943ab_1610_dldesign_0_cycle1_af2pred (protein)
chain: DLKEKAKKGIELAKELIEKAKELKKKGDIIGAIAYAERAIHAAEAALKIAKKADPELAKEAKKVLEEAKKELEKIEKE
B11: design_599_7ce25d4d-e004-4b84-a16f-baf856d943ab_2071_dldesign_0_cycle1_af2pred (protein)
chain: GKAKEIAKKGAEELGKALGEEAKVDADIAAEQAEMQPTPELMAEAFKRGAKRIGEKTGKLEKAEEVAKKTVKAIKE
B12: design_599_7ce25d4d-e004-4b84-a16f-baf856d943ab_1912_dldesign_0_cycle1_af2pred (protein)
chain: MEKLKELLEKTKELAKKGVEYAKKGDEEKARKYMLEARKYAEEAKKLDPEAGKEAAKIIQEAYEEMAEARFEVN
B13: design_599_7ce25d4d-e004-4b84-a16f-baf856d943ab_1749_dldesign_0_cycle1_af2pred (protein)
chain: MEKEEELKYGEELLKKAREEAKKKIEKAAKEGKIAEGAQEAIQVINEYSFEAAKKAKKEEVKKKIWEKGKEIKKEVVERAKELVKEQE
B14: design_599_7ce25d4d-e004-4b84-a16f-baf856d943ab_2060_dldesign_0_cycle1_af2pred (protein)
chain: SSLDKKIAEEALKTAREGRKKVEELVKAGKYEEALALAKELREKMLKVYEELVKEGGTIEGIQAAFSAAMLMESAESYAKTKLEAAK
B15: design_599_7ce25d4d-e004-4b84-a16f-baf856d943ab_1164_dldesign_0_cycle1_af2pred (protein)
chain: GKEEAYKKAKEAAEKALEKAEKALKLAKEGKIEEAAKELAEAQELRAEAEFYANKSDKEKKEELLKLIEEAKKKIKEARKVAKEKA
B16: design_599_7ce25d4d-e004-4b84-a16f-baf856d943ab_1596_dldesign_0_cycle1_af2pred (protein)
chain: DEEIKKKAEELKKKAEELEKEAETANAEELKKLAEEAIKLASKAAQLAEYAPKELAPYAEEVENYVSDIAVKAIQKRREVEEKEKKE
B17: design_599_7ce25d4d-e004-4b84-a16f-baf856d943ab_1040_dldesign_0_cycle1_af2pred (protein)
chain: EKLKERYKAAAKNLEKAAESKDKNEAKALIGRAEALALNASADPAAPEIAKLADEALEAVYKDLEKGKELAKKAAEKAKEAAA
B18: design_599_7ce25d4d-e004-4b84-a16f-baf856d943ab_1363_dldesign_0_cycle1_af2pred (protein)
chain: GEAEKAARYLKLAEELAAEVKKNYDNAEKLKEIAREAREAAKEAPESVKPVLAKVAQDAYEARAEAERNASLN
B19: design_599_7ce25d4d-e004-4b84-a16f-baf856d943ab_1357_dldesign_0_cycle1_af2pred (protein)
chain: EEEERRREERAREAREAAEEAKALAEKVKANPKATQEEIDKLNQLALQAEVAEEAIREGYAVEAAERRAREALEEAKKIAEEAEKKAA
B20: design_599_7ce25d4d-e004-4b84-a16f-baf856d943ab_2014_dldesign_0_cycle1_af2pred (protein)
chain: AELKAKAAIARVEFQAENIIEAGKKNGKEAEKIVKAAEETVKKAKEEIEKDPERAWEIAEKYIRELQEKARELIEKA
B21: design_599_7ce25d4d-e004-4b84-a16f-baf856d943ab_1969_dldesign_0_cycle1_af2pred (protein)
chain: MKVEEEVKKTKKVAEEAIKRAEEERKKASPELKEETEEVIKKAKEYMEKAEKAVKEGDYEKAKEYAKKMATYASELIALVNAIKH
B22: design_600_24101276-ad9d-4944-b73e-53bb160363ad_551_dldesign_0_cycle1_af2pred (protein)
chain: GSSAANALADAQRKALKELQAVGKEAEKVSPEAAKKAAEYRDKLLDGETVEEVEAVKEEGLKEVTAMIEKAKAA
B23: design_599_7ce25d4d-e004-4b84-a16f-baf856d943ab_1149_dldesign_0_cycle1_af2pred (protein)
chain: DVLEKMKELVKEIIEAASKLSPDIAKIFEAAGKVALKKYEEDPEAGIKGAQKLAAVGARVALPDKEAAERLKELAKEVA
B24: design_599_7ce25d4d-e004-4b84-a16f-baf856d943ab_1658_dldesign_0_cycle1_af2pred (protein)
chain: EEIQKKNNFLAYAEAAIHAAEAIAKNSDEKTGKALKEEAKKVKEHEDDKEEAIKHLEKAAKIAAGHPGAPILQKRVAKAKAAA
B25: design_599_7ce25d4d-e004-4b84-a16f-baf856d943ab_1731_dldesign_0_cycle1_af2pred (protein)
chain: AAADAKKIQALREKVAEAAALAKDPKTAAEAAKIAKATAKEAKEAAKAATDPAAKKAFAKVAEKAKAVAEEAEKIAKA
B26: design_599_7ce25d4d-e004-4b84-a16f-baf856d943ab_1383_dldesign_0_cycle1_af2pred (protein)
chain: SEEEKKKKYEEAKKKMEKAGEEALKNVEDGAVVMDALATMREAVHEAEKLSPEYGKEARKLLEKYREEIKKKREEVEKKKAEEEKK
B27: design_599_7ce25d4d-e004-4b84-a16f-baf856d943ab_2019_dldesign_0_cycle1_af2pred (protein)
chain: GEELREKLLKEAEEAVKAAAADVPEMKDRLLAQMEKAKAAPLSKAPTELARLGSLLMAAAFATGSKTAEEAAEIAADAALKLK
B28: design_600_24101276-ad9d-4944-b73e-53bb160363ad_105_dldesign_0_cycle1_af2pred (protein)
chain: GEEEEKKKKAVEKAKKALEQTKKAADKGTALDPSAKPEFDKIVKEAEKELKKAEEGDAETAKKAAKEAIEEAHKAYELRAEVEAKAIR
B29: design_600_24101276-ad9d-4944-b73e-53bb160363ad_124_dldesign_0_cycle1_af2pred (protein)
chain: NEMKKKAEELQKKARKLREVVKKGPKDAAEAKKAAEEAKKVAEEAEKAIEEDPSADPKTIAKLQRAAFSAEAAAKQLEKWL
B30: design_599_7ce25d4d-e004-4b84-a16f-baf856d943ab_1823_dldesign_0_cycle1_af2pred (protein)
chain: NISEENKKLAAAEQAKFTAEAAIKKVKATTPEEAKKVAEEAIKRLEKLGKVGEEAAKVAKEEIAKLKATAEKVAA
B31: design_599_7ce25d4d-e004-4b84-a16f-baf856d943ab_1942_dldesign_0_cycle1_af2pred (protein)
chain: KEEIKKIAEEAIEKAENAKTKEQAAEAAKLAAEALKKVGAEKAAKRAEEVAKKAKEGSDSEVPELSKETLILAEQVLFAV
B32: design_599_7ce25d4d-e004-4b84-a16f-baf856d943ab_2320_dldesign_0_cycle1_af2pred (protein)
chain: SVKSRAESAYVTAAARHAKEKAAADPAYAELYGKVLFGFYDTLDDPSAAEETYALDPELAPKLLEEMEKVGKAAADAELAK
B33: design_599_7ce25d4d-e004-4b84-a16f-baf856d943ab_1590_dldesign_0_cycle1_af2pred (protein)
chain: MEEAVKKVKELGKEALKRIEEAGKGTPEELEKKSAEVAKEFDAKVEELASKSSPEAAKAILEEAAKARKEMQETYKKALEQAKKNA
B34: design_599_7ce25d4d-e004-4b84-a16f-baf856d943ab_1128_dldesign_0_cycle1_af2pred (protein)
chain: MLSKEASEVIKKAVKAAKKVAEAGKKLGIGEKAKKEAAKKVEEVADAVVESLEKGKEAAEKFAKEAEVLAKLAKA
B35: design_599_7ce25d4d-e004-4b84-a16f-baf856d943ab_1182_dldesign_0_cycle1_af2pred (protein)
chain: AAVEAALAAAEAEFDRAAAFARGAAAAAVKNPKTKAFGEEALKKLDALKAEVAAAKADPEAALKAAKAAAAEAEAIMDEALEANAKA
B36: design_599_7ce25d4d-e004-4b84-a16f-baf856d943ab_2004_dldesign_0_cycle1_af2pred (protein)
chain: DARKKAAELFKEAGKLATEAAKASPEEGKKLAEEAVAKVKEAAKVLGRERIGENFIKQIVAGRKSREIAGYQLEARADAIAA
B37: design_599_7ce25d4d-e004-4b84-a16f-baf856d943ab_1166_dldesign_0_cycle1_af2pred (protein)
chain: AEELYEKAKKLLTEAIFGLADGTINEEEALKAIEEGRKAAEELKKLGDEEKAEELERGVRALEDMIEDIRKAE
B38: design_599_7ce25d4d-e004-4b84-a16f-baf856d943ab_2233_dldesign_0_cycle1_af2pred (protein)
chain: SLVANIGQDIRSEAIAKAKLGGAEGAKEGAELAREAAVAFRKLGEASTPELKELAEKAAEIMERVSERLEEEAKRKAA

Target: VTCN1, Q7Z7D3
Sequence (Q7Z7D3 whole entry): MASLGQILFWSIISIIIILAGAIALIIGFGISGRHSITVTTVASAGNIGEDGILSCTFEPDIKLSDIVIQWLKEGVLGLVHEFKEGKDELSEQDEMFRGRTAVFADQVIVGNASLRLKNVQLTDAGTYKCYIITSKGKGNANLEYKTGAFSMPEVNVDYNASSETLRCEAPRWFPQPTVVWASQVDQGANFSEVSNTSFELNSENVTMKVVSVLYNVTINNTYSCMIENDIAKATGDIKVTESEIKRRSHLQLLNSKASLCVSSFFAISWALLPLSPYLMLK

Binder	binding in a display sort
B1	not found (inactive)
B2	not found (inactive)
B3	not found (inactive)
B4	not found (inactive)
B5	not found (inactive)
B6	not found (inactive)
B7	not found (inactive)
B8	not found (inactive)
B9	not found (inactive)
B10	not found (inactive)
B11	not found (inactive)
B12	not found (inactive)
B13	not found (inactive)
B14	not found (inactive)
B15	not found (inactive)
B16	not found (inactive)
B17	not found (inactive)
B18	not found (inactive)
B19	not found (inactive)

Binder	binding in a display sort
B20	not found (inactive)
B21	not found (inactive)
B22	not found (inactive)
B23	not found (inactive)
B24	not found (inactive)
B25	not found (inactive)
B26	not found (inactive)
B27	not found (inactive)
B28	not found (inactive)
B29	not found (inactive)
B30	not found (inactive)
B31	not found (inactive)
B32	not found (inactive)
B33	not found (inactive)
B34	not found (inactive)
B35	not found (inactive)
B36	not found (inactive)
B37	not found (inactive)
B38	not found (inactive)
